A short description of assay [1]: qHTS assay to identify small molecule antagonists of the estrogen related receptor (ERR) signaling pathway from Tox21 library - cell viability counter screen (AID 1224834). Note: nearly all actives have a fitted effect of over 30% in size. Note: potency is the fitted concentration of half-maximal effect. An outline of the steps:
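CellTiter-Fluor fluorescence, read after 30 min at 37 C, measures viability of ERR cells. Cells plated at 2,000/well and incubated 6 h before pin-tool compound addition, then exposed 17.5 hours at 37 C.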
(In general: Quantitative high-throughput screening tests each substance at several concentrations.)

Assay [2] has as its target Luciferin 4-monooxygenase (Photinus pyralis) (UniProt P08659). Nature of the assay: qHTS assay to identify small molecule inhibitors of firefly luciferase (AID 1224835). Note: nearly all actives have a fitted effect of over 25% in size. Note: potency is the fitted concentration of half-maximal effect. An outline of the steps:
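Inhibition of purified Photinus luciferase is measured by luminescence. Substrate levels (D-luciferin, ATP) sit at their KM values. Each compound is tested in a concentration series.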

Assay [3] can be described thus: qHTS assay to identify small molecule agonists of the constitutive androstane receptor (CAR) signaling pathway - cell viability counter screen (AID 1224836). Note: nearly all actives have a fitted effect of over 45% in size. Note: potency is the fitted concentration of half-maximal effect. An outline of the steps: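 23 h treatment, 37 C, 5% CO2. Cell line: HepG2 stably expressing hCAR with a CYP2B6-2.2kb construct. Co-treatment: PK11195, 0.75 uM final. Read-out: CellTiter-Fluor fluorescence intensity.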

Assay [4] in a line: qHTS assay to identify small molecule antagonists of the constitutive androstane receptor (CAR) signaling pathway - cell viability counter screen (AID 1224837). Note: nearly all actives have a fitted effect of over 45% in size. Note: potency is the fitted concentration of half-maximal effect. Summed up: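 Cytotoxicity counter-screen: CellTiter-Fluor fluorescence after 23 h compound exposure (15-point qHTS) in double-stable HepG2-CYP2B6-hCAR cells, with 50 nM CITCO added.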
Assay [5] in a line: qHTS assay to identify small molecule antagonists of the estrogen related receptor signaling pathway with the pleiotropic PPARgamma coactivator (PGC) from Tox21 10K library - cell viability counter screen (AID 1224840; active = well fitted cell-killing curve with a large enough effect in the repeat runs, not every such curve was filed as active; note: nearly all actives have a fitted effect of over 40% in size; note: potency is the fitted concentration of half-maximal effect). An outline of the steps:
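Counter-screen for cytotoxicity: after 17.5 h compound exposure at 37 C, CellTiter-Fluor reagent added to PGC/ERR cells for 30 min and fluorescence read. Cells were seeded at 2,000 per well 6 h before dosing.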

The target of assay [6] is Thyrotropin receptor (Homo sapiens) (UniProt P16473). The assay is described as follows: qHTS assay to identify small molecule agonists of the thyroid stimulating hormone receptor (TSHR) signaling pathway (AID 1224843; calls by dose curve; note: nearly all actives have a fitted effect of over 45% in size; note: potency is the fitted concentration of half-maximal effect). An outline of the steps: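 Agonist activity read as cAMP rise via d2/cryptate HTRF competition, 1 h room-temperature detection, in HEK293 cells expressing TSHR. Fifteen-point titrations, each run in triplicate, with a 30 min room-temperature incubation beforehand.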

The nature of assay [7]: qHTS assay to identify small molecule antagonists of the estrogen related receptor signaling pathway with the pleiotropic PPARgamma coactivator (PGC) from Tox21 10K library (AID 1224841; call rule not given here; note: actives are mostly falling curves and most rising ones were filed inactive; nearly all actives have a fitted effect of over 50% in size; note: potency is the fitted concentration of half-maximal effect). Summed up: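 Luminescence (One-Glo, 30 min at room temperature) after 18 h compound treatment at 37 C of PGC/ERR reporter cells plated at 2,000 cells/well and settled 6 h beforehand.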
Assay [8] can be described thus: qHTS assay to identify small molecule agonists of the estrogen related receptor signaling pathway with the pleiotropic PPARgamma coactivator (PGC) from Tox21 10K library (AID 1224842). Note: nearly all actives have a fitted effect of over 15% in size. An outline of the steps: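 Luminescence from One-Glo (30 min, room temperature) measured after PGC/ERR cells had 18 h at 37 C with pinned compound (23 nL in DMSO). Cells had been seeded at 2,000 per well and pre-incubated 6 h.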

Assay [9] concerns the target Nuclear receptor subfamily 1 group I member 3 (Homo sapiens) (UniProt Q14994). The assay is described as follows: qHTS assay to identify small molecule antagonists of the constitutive androstane receptor (CAR) signaling pathway (AID 1224838).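 Note: HepG2 cells stably expressing hCAR with CYP2B6 luciferase reporter stimulated by CITCO; nearly all actives have a fitted effect of over 40% in size.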 Note: potency is the fitted concentration of half-maximal effect. Summed up: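 Antagonism measured as luciferase signal (ONE-Glo, 30 min, room temperature) in CAR-stimulated cells: HepG2-CYP2B6-hCAR double-stable line exposed 24 hr at 37 C to compound in a 15-point series plus 50 nM CITCO.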

The target is the same in assay [10]. The assay is described as follows: qHTS assay to identify small molecule agonists of the constitutive androstane receptor (CAR) signaling pathway (AID 1224839). Note: nearly all actives have a fitted effect of over 15% in size. Note: potency is the fitted concentration of half-maximal effect. Summed up: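 Compounds tested at 15 concentrations on HepG2 cells stably harbouring hCAR and CYP2B6-2.2kb reporter constructs, co-treated with PK11195 (0.75 uM final), 24 h at 37 C; luminescent reporter signal quantified.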

“And” between values parts separate entries of the source, which are not always exact repeats. Equal values may be shown once. Results filed as inconclusive are left out. More than one record can exist for a structure, and the calls need not agree. The source made the active and inactive calls. Unless noted, calls come from the whole dose curve; as a rule, active = well fitted curve in the direction sought with a large enough effect in the repeat runs; inconclusive = weak or mixed curves; inactive = no such curve, though single readings can be large; an effect the other way counts as inactive or inconclusive.

Sequence of Thyrotropin receptor (Homo sapiens) (P16473 whole entry, looked up): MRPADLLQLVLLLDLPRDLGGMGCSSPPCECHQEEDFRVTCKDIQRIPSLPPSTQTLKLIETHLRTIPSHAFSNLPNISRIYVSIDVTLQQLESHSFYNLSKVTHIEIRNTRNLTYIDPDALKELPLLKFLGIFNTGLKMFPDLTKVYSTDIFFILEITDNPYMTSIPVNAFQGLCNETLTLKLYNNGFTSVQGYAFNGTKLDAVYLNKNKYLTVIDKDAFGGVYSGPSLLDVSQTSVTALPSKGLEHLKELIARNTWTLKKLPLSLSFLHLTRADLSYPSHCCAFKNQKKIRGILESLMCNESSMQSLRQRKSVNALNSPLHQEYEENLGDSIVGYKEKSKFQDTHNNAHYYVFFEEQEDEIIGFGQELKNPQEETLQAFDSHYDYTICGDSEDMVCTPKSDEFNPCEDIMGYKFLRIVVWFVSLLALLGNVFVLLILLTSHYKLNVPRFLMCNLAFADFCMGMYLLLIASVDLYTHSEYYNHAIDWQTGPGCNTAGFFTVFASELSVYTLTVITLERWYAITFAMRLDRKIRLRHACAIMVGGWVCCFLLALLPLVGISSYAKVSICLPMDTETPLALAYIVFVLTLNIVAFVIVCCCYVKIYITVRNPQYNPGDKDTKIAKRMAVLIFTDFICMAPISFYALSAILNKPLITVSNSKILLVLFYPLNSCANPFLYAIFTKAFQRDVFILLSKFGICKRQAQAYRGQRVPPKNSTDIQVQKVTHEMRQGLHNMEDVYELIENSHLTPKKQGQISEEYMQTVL
Sequence of Nuclear receptor subfamily 1 group I member 3 (Homo sapiens) (Q14994 whole entry, looked up): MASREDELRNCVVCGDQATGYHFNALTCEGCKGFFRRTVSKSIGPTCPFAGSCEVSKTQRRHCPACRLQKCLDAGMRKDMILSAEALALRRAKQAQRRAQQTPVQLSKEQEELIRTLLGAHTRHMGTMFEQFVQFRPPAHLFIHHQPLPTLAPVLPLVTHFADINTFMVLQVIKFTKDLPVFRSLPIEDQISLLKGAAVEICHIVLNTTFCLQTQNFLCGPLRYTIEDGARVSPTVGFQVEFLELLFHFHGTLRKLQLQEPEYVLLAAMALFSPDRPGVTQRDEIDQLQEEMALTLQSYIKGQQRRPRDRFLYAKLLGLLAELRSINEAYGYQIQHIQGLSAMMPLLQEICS
Sequence of Luciferin 4-monooxygenase (Photinus pyralis) (P08659 whole entry, looked up): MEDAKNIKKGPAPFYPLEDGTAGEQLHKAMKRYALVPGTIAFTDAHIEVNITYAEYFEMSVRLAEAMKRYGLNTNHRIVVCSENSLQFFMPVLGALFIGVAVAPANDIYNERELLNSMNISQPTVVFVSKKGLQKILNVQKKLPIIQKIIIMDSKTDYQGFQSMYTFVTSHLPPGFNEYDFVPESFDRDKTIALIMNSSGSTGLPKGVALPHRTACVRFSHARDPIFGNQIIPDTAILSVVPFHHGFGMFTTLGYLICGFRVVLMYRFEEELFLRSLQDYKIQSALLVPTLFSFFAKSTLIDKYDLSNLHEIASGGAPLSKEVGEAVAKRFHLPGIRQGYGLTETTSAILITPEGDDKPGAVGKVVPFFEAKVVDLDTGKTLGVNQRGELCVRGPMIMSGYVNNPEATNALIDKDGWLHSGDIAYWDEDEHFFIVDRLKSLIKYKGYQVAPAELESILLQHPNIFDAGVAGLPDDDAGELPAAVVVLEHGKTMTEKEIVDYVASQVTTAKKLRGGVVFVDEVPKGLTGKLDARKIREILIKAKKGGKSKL

As for `O=C(O)CF`, the Potency entry in assay [1], in [2], in assay [3], in assay [4], in assay [5] and in assay [6] was “inactive” each time.

Take `Nc1ccc([N+](=O)[O-])cc1N`: the Potency is 48.5 µM (active) and 24.3 µM (active) in assay [1]; 79.6 µM (active) in assay [2]; 48.5 µM (active) in assay [3]; 61.1 µM (active) and 27.3 µM (active) in assay [4]; 43.2 µM (active) in assay [5]. Besides, the Potency entry in [7] and in [8] was “inactive” each time.

For the molecule `Nc1ccc2ccccc2c1`, the Potency entry in [1], in assay [2], in [4], in [9], in [5] and in [7] was “inactive” each time. In assay [8], the Potency result was “inactive”. Moreover, the Potency in [10] is 52.6 µM (active) and 48.6 µM (active).

On to `CC(C)CON=O`, for which the Potency result in assay [1], in assay [2], in assay [4], in assay [9], in [10] and in assay [5] was “inactive” throughout. In addition, the Potency result in assay [6] is “inactive”.

Regarding `Cc1cc(Cl)ccc1N=CN(C)C`, the Potency result in assay [1], in assay [2], in [3], in assay [4], in assay [7] and in assay [8] was “inactive” in each case. Further, the Potency result in [6] is “inactive”.

For the molecule `N#Cc1cccnc1`, the Potency result in assay [1], in [2], in assay [4], in assay [9], in assay [10] and in [5] was “inactive” throughout. Further, the Potency result in [7], in assay [8] and in assay [6] was “inactive” each time.

With `CCOS(=O)(=O)OCC`, the Potency in assay [1] is 54.5 µM (active) and inactive. Further, the Potency entry in assay [2], in [4], in [9], in assay [10], in assay [5] and in [6] was “inactive” throughout.

`N#Cc1c(Cl)c(Cl)c(Cl)c(C#N)c1Cl`: the Potency in [1] was 7.55 µM (active) and 21.7 µM (active); in assay [3], 26.8 µM (active) and 24.3 µM (active); in assay [4] it was 15.1 µM (active) and 9.69 µM (active); in assay [9] it was 5.34 µM (active) and 4.33 µM (active); in [6], 2.68 µM (active) and 3.86 µM (active). The Potency entry in [2] and in assay [10] was “inactive” throughout.

With `CCNc1nc(Cl)nc(NC(C)(C)C#N)n1`, the Potency result in assay [1], in [2], in assay [3], in [4], in [9] and in [10] was “inactive” each time. Besides, in [6], the Potency entry was “inactive”.

On to `CN(C)P(=O)(N(C)C)N(C)C`, for which the Potency entry in [1], in [2], in assay [3], in assay [4], in assay [5] and in [7] was “inactive” in each case. Besides, the Potency entry in assay [8] and in [6] was “inactive” throughout.

For the molecule `Clc1cccc(C(Cl)(Cl)Cl)n1`, the Potency result in assay [1], in assay [2], in assay [3], in assay [4] and in assay [5] was “inactive” throughout.

`CCCCOCC1CO1` (stereo not drawn): the Potency result in [1], in assay [2], in assay [3], in assay [4], in assay [9] and in [10] was “inactive” each time. The Potency entry in assay [7], in assay [8] and in assay [6] was “inactive” in each case.

As for `c1ccc(C2CO2)cc1` (stereo not drawn), the Potency result in [1], in assay [2], in assay [3], in [4] and in [6] was “inactive” throughout.

Turning to `CCCCOCCOC(C)=O`, the Potency entry in assay [1], in assay [2], in [4], in assay [9], in assay [10] and in assay [5] was “inactive” in each case. The Potency result in assay [7], in assay [8] and in [6] was “inactive” throughout.

Turning to `N#CCCCCC#N`, the Potency result in assay [1], in assay [2], in assay [3], in assay [4], in assay [9] and in assay [10] was “inactive” in each case. Moreover, the Potency result in assay [7], in assay [8] and in [6] was “inactive” each time.

Consider `CCCCCCCCCc1ccc(O)cc1`, for which, in assay [1], the Potency was 61.8 µM (active). In addition, the Potency result in [2], in assay [3], in assay [4], in assay [9] and in assay [6] was “inactive” throughout.

On to `Clc1ccccc1-c1nnc(-c2ccccc2Cl)nn1`, for which the Potency result in [1], in assay [4], in assay [9], in assay [5] and in [6] was “inactive” in each case. The Potency was 1.4 µM (active) and 708 nM (active) in [2]; 30.4 µM (active) and 9.66 µM (active) in assay [10].

For the molecule `CN(C)c1ccccc1`, the Potency entry in assay [1], in assay [2], in assay [3], in assay [4], in [5] and in assay [7] was “inactive” in each case. Besides, the Potency result in assay [8] and in [6] was “inactive” throughout.

As for `CC(C)=CC1C(C(=O)OCN2C(=O)C3=C(CCCC3)C2=O)C1(C)C` (stereo not drawn), the Potency entry in assay [1], in assay [2], in assay [3], in assay [4], in assay [5] and in [8] was “inactive” each time.

In the case of `CCCCCCCCCCCCCl`, the Potency entry in [1], in [2], in [3], in assay [4] and in assay [6] was “inactive” throughout.

As to `CC(O)CN(CC(C)O)CC(C)O` (stereo not drawn), the Potency entry in assay [1], in assay [2], in assay [3], in assay [4], in [9] and in assay [10] was “inactive” each time. For the same molecule, in assay [6], the Potency entry was “inactive”.

`Brc1ccc(Br)cc1`: the Potency result in assay [1], in [2], in assay [4], in assay [9], in [10] and in assay [5] was “inactive” throughout. Besides, the Potency entry in [7], in [8] and in assay [6] was “inactive” throughout.

`CC(C)(O)C(=O)Nc1ccc([N+](=O)[O-])c(C(F)(F)F)c1`: the Potency entry in [1], in assay [2], in [3], in assay [4], in assay [9] and in [5] was “inactive” throughout. Besides, the Potency entry in assay [8] and in assay [6] was “inactive” each time. For the same molecule, the Potency in assay [7] is 27.9 µM (active).

For the molecule `S=c1[nH]c2ccccc2[nH]1`, the Potency result in assay [1], in [2], in [3], in assay [4], in assay [10] and in assay [8] was “inactive” in each case. The Potency result in [6] was “inactive”. In addition, the Potency in assay [9] was 54.6 µM (active) and inactive.

With `CCNCC`, the Potency result in assay [1], in assay [2], in assay [3], in assay [4], in assay [7] and in assay [8] was “inactive” each time. Moreover, the Potency result in [6] was “inactive”.

In the case of `COP(=O)(NC(C)=O)SC` (stereo not drawn), the Potency result in assay [1], in assay [2], in [4], in assay [9], in assay [10] and in assay [5] was “inactive” throughout.

The values above are taken from PubChem BioAssay (Tox21).
